Laboratory results from PubChem BioAssay (NCI).
Compounds without any hit were thinned out: in the full panel of roughly 83,000, 20% have a hit.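 Each cell line was grown in a 96-well plate and treated with one concentration of compound for 48 hours. Values below 10 were considered active.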 A number with no mark means an inactive call. Activity calls are given as the source filed them.

How the values were obtained:
Assay in all cases: NCI-60 one-dose screen, 48 h (100 = growth as untreated, 0 = no growth, -100 = all killed)
Conditions in all cases: 10 µM unless noted
NCI-H23 lung = tested on: NCI-H23 lung
NCI-H226 lung = tested on: NCI-H226 lung
HOP-62 NSCLC = tested on: HOP-62 NSCLC
NCI-H460 lung = tested on: NCI-H460 lung
HOP-92 NSCLC = tested on: HOP-92 NSCLC
NCI-H522 lung = tested on: NCI-H522 lung
A549/ATCC NSCLC = tested on: A549/ATCC NSCLC
786-0 renal = tested on: 786-0 renal
COLO 205 colon = tested on: COLO 205 colon
DU-145 prostate = tested on: DU-145 prostate
K-562 leukemia = tested on: K-562 leukemia
MALME-3M melanoma = tested on: MALME-3M melanoma
MDA-MB-231 breast = tested on: MDA-MB-231 breast
SF-268 CNS = tested on: SF-268 CNS
SF-295 CNS = tested on: SF-295 CNS
SF-539 CNS = tested on: SF-539 CNS
UACC-257 melanoma = tested on: UACC-257 melanoma
M14 melanoma = tested on: M14 melanoma
NCI-H322M lung = tested on: NCI-H322M lung
RXF 393 renal = tested on: RXF 393 renal

Row | SMILES | growth (NCI-H23 lung) | growth (NCI-H226 lung) | growth (HOP-62 NSCLC) | growth (NCI-H460 lung) | growth (HOP-92 NSCLC) | growth (NCI-H522 lung) | growth (A549/ATCC NSCLC) | growth (786-0 renal) | growth (COLO 205 colon) | growth (DU-145 prostate) | growth (K-562 leukemia) | growth (MALME-3M melanoma) | growth (MDA-MB-231 breast) | growth (SF-268 CNS) | growth (SF-295 CNS) | growth (SF-539 CNS) | growth (UACC-257 melanoma) | growth (M14 melanoma) | growth (NCI-H322M lung) | growth (RXF 393 renal)
1 | O=C1C(=O)c2cccnc2-c2ncccc21 | -68.3% (active) | -28.7% (active) | -44.7% (active) | -57.3% (active) | -36.9% (active) | 5.23% (active) | 6.49% (active) | -94.1% (active) | -88.5% (active) | -74% (active) | -23.4% (active) | -12.6% (active) | -39.3% (active) | -94.5% (active) | 2.62% (active) | -97% (active) | 0.671% (active) | -92.6% (active) |  | 
2 | CCCc1cc(=O)oc2c3c(c4c(c12)OC(C)(C)CC4)OC(C)[C@H](C)[C@@H]3O (some centres not stated) | 81.4% | 81.1% |  | 85.7% | -1.36% (active) | 57.7% | 72% | 86.4% | 96.1% | 104% | 71.2% | 139% | 79.9% | 94.4% | 44.5% | 108% | 104% | 102% | 106% | 77.5%
3 | S=C=Nc1ccc(N2CCOCC2)cc1 | 92.1% | 86% | 89.6% |  |  | 74.4% |  | 89.8% | 97.4% | 108% | 89.6% | 82.3% | 97.3% | 99.9% | 84.8% | 89.5% | 88.7% | 93% | 96.1% | 72.2%
4 | CC(O)C(O)C(O)C(O)C(O)C(=O)NNc1ccccc1 (configuration not stated) | 96.1% | 94.3% | 72.4% | 100% | 95.2% | 66.8% | 90.9% | 103% | 94.2% | 96.4% | 67.7% | 105% | 81.1% | 87.4% | 86.4% | 92.7% | 100% | 85% |  | 119%
5 | O=C1C=CC(=O)N1c1ccc(O)cc1 | 103% | 101% | 104% | 104% | 101% | 104% | 103% | 98.3% | -37% (active) | 117% | 91.1% |  | 94.7% | 109% | 114% | 111% | 106% | 105% |  | 110%
6 | Cc1c(O)ccc(SC#N)c1C | 98% | 109% | 100% |  | 92.2% |  | 108% |  | 96.9% | 115% | 104% | 129% | 84.9% | 87.1% | 129% | 94.2% | 107% |  | 117% | 112%
7 | O=[N+]([O-])c1ccc(Oc2ccccc2Cl)c([N+](=O)[O-])c1 | 73.9% | 83.8% | 99.4% | 105% | 83.7% |  | 92.7% | 83.7% | 112% | 89% | 17.4% | 85.5% | 75.5% | 84.9% | 102% | 94.6% | 89.8% | 86.2% |  | 86.7%
8 | CCc1cnc2ccccc2c1/C=C/c1ccc(N(C)C)cc1 | 65.2% | 74.5% | 47.4% |  | 60.1% | 23.3% |  | 44% | 41.5% | 68.4% | 13% | 50.7% | 38.8% | 57.4% | 26% |  | 56.4% | 28.2% | 71.6% | 63%
9 | COC(=O)c1nc(=S)[nH]c(C(=O)OC)c1C(=O)c1ccc(Cl)c(Cl)c1 | 103% | 102% | 115% |  |  | 101% | 105% | 107% | 120% | 120% | 113% | 102% | 102% | 111% | 99.8% | 102% | 111% | 107% | 107% | 112%
10 | COc1cc(/C=C/c2ccnc3ccccc23)cc(OC)c1OC | 26.5% | 38.3% | 28.1% |  |  | 26.8% | 37% | 39.6% | 22.5% | 64.4% | 8.29% (active) | 40.3% | 47.1% | 48.2% | 32.4% | 46.1% | 58.7% | 13.3% | 65.7% | 22.1%
11 | Fc1ccc(NCCS)cc1 | 97.4% | 104% | 99.6% | 102% | 103% | 90% | 92.7% |  | 108% | 107% | 101% | 108% | 102% | 102% |  | 103% | 102% | 103% |  | 108%
12 | Nc1nc2ncc(CNc3ccc(C(=O)NC(CCC(=O)NC(CCC(=O)NC(CCC(=O)NC(CCC(=O)NC(CCC(=O)O)C(=O)O)C(=O)O)C(=O)O)C(=O)O)C(=O)O)cc3)nc2c(=O)[nH]1 (configuration not stated) | 101% | 113% | 100% | 120% | 95.3% | 96.9% | 104% | 105% | 113% | 108% | 97.4% | 90.3% |  | 105% | 106% | 99.8% | 105% | 107% |  | 112%
13 | CSc1nc(C)c(C(=O)CCN2CCN(c3ccccn3)CC2)s1 | 106% | 107% |  | 106% |  | -64.2% (active) | 102% | 101% |  | 102% | 93.6% | 102% | 101% | 102% | 102% | 99% | 99.7% | 99.9% | 107% | 100%
14 | Cc1ccc2cccc(OC(=O)Nc3cccc(C(F)(F)F)c3)c2n1 | 37.1% | 67.7% |  | 27.5% |  |  | 42.7% | 78.6% | 62.3% | 71.1% | 33.5% | 82% | 86.6% | 95% | 6.24% (active) | 96.4% | 87.3% | 85.5% | 88.7% | 95.6%
15 | O=C(O)c1cccc2cccc(-c3c4ccc(=O)c(O)c-4oc4c(O)c(O)ccc34)c12 | 89.3% | 95.5% |  | 100% | 93.8% | 90.9% | 96.4% | 98.8% | 111% | 98.2% | 70.6% | 102% | 83% | 92.8% | 103% | 89.4% | 110% | 92.5% | 97.2% | 94.4%
16 | CCCCCC/C=C1\CCC(CN2CCCC2)C1=O (configuration not stated) | 99.9% | 95.5% |  | 102% | 90.5% | 93.5% |  | 77.4% |  | 107% | 57.3% | 119% | 102% | 102% | 111% | 114% | 92.1% | 93.3% | 106% | 95.6%
17 | O=[N+]([O-])c1ccc(C2N(Cc3ccc(Cl)cc3)CCN2Cc2ccc(Cl)cc2)cc1 | 97.5% | 95.1% | 94.5% | 101% | -1.91% (active) | 75.8% | 96% | 81.7% |  | 107% | 67% | 109% | 79.6% | 90.1% | 92.1% | 86.3% | 92% | 86.2% |  | 74.4%
18 | CCCCCCCCCCCCCCCc1ccc(C(=O)C[n+]2ccccc2)cc1 | -62% (active) | -6.49% (active) | -99% (active) | -80.6% (active) | -87.1% (active) | -90.2% (active) | -95% (active) |  | -90.5% (active) | -97.6% (active) | -81.6% (active) |  | -53.8% (active) | -87% (active) | -74.8% (active) | -98.4% (active) | -76.3% (active) | -90.4% (active) |  | 
